Bioassay records: PubChem, Broad Institute
aSyn 5UTR act = Activators via SNCA 5'UTR binding, MLPCN. AID 1814, 2009. hit rate 7.1% among 300,000. alpha-synuclein 5'UTR reporter, activators screen. activity score, % (tested at 7.5 µM), hits read low; in the data active = activity score below about -60%
An asterisk follows results filed as active. A selection follows.

SMILES | aSyn 5UTR act
N/C(=N\OC(=O)Nc1ccccc1)c1ncc([N+](=O)[O-])s1 | -94*
COc1ccc(Nc2cnn(-c3nc4ccccc4s3)c(=O)c2Cl)cc1 | -139*
Cc1ccc(NC(=S)N/C(=N/S(=O)(=O)c2ccccc2)c2ccccc2)cc1 | -205*
CCOc1ccc2c(=O)c(Oc3ccccc3OCC)coc2c1 | -100*
CCOc1cc(CNc2ccc3c(c2)OCCO3)cc(Br)c1OCC(N)=O | -66*
COc1cccc2cc(-c3ccnc(=S)[nH]3)oc12 | -74*
O=C(CCc1ccccc1)Nc1ccccc1F | -135*
O=S(=O)(c1ccccc1)n1ccc(-c2cnc(-c3ccccc3)s2)n1 | -131*
Cc1ccc(C(=O)NNc2c3ccccc3nc3ccccc23)cc1 | -87*
COc1cc2nc(Nc3cccc(F)c3)nc(N)c2cc1OC | -93*
CCN(C(=O)c1ccco1)c1nnc(-c2cccnc2)s1 | -137*
CCC(=O)Nc1cc(C(=O)OCC(=O)c2ccccc2)ccc1C | -88*
COc1ccc2nc(NC(=O)C3CCN(C(=O)c4ccco4)CC3)sc2c1 | -73*
COc1ccc2nc(NC(=O)Nc3ccccc3OC)sc2c1 | -89*
CCn1c(C)cc(C=C2C(=O)c3ccccc3C2=O)c1C | -92*
Cc1nn(-c2ccccc2)c(Cl)c1/C=N/Nc1nc2ccccc2n1C | -121*
Fc1ccc(Nc2nc(-c3ccncc3)cs2)cc1 | -114*
CCn1c(C)nc2cc(-c3nc4n(n3)Cc3ccccc3-4)ccc21 | 87
Cc1nc(-c2ccc(NC(=O)c3ccccc3C)cc2)cs1 | -123*
O=[N+]([O-])c1ccc(N/N=C/c2cccc(O)c2O)cc1 | -170*
O=C(Cc1ccccc1)N/N=C/c1ccc2c(c1)OCO2 | -140*
Cc1ccc(-c2nnc(-c3cccs3)o2)cc1 | -93*
COc1ccc2oc(=O)c(-c3nc4ccccc4o3)cc2c1 | -184*
COc1ccc(C2NN=C(c3ccc(C)cc3)S2)cc1 (stereo not drawn) | -172*
CCn1ncc(/C=C/C(=O)c2ccccc2)c1C | -70*
SMILES | aSyn 5UTR act
Cc1c(-c2nc(N)nc(Nc3ccccc3)n2)oc2ccccc12 | -134*
O=[N+]([O-])c1ccc(-c2nc3ccc([N+](=O)[O-])cc3[nH]2)cc1 | -143*
O=C(Nc1cccc([N+](=O)[O-])c1)Nc1cccs1 | -110*
CCc1ccc(NC(=O)Nc2cnccn2)cc1 | -104*
CCc1ccc(OCC(=O)O/N=C(\N)c2ccccn2)cc1 | -91*
CN(C)c1ccc2c(c1)OC(N)=C(C#N)C2c1cccc(F)c1 (stereo not drawn) | 68
Cc1cc(C)c2c(N)c(C(=O)N/N=C/c3cccs3)sc2n1 | -140*
CCCCNC(=O)N(C)c1nc2ccccc2s1 | -133*
Cc1csc(C(C#N)C(=O)c2cc3ccccc3o2)n1 (stereo not drawn) | -145*
CCCn1ncc2c(Nc3ccc(C)c(C)c3)ncnc21 | -92*
c1ccc(SCc2nc3ccccc3s2)nc1 | -113*
COc1cccc(/C=N/Nc2ncccc2[N+](=O)[O-])c1OC | 92
Cc1cc(N/C=C/C(=O)c2cccs2)ccc1F | -250*
COc1ccc(/C=C2\SC(=O)N(CCNC(=O)C3CC4C=CC3C4)C2=O)cc1 (stereo not drawn) | -194*
O=C(CN1C(=O)c2ccccc2S1(=O)=O)c1ccc2c(c1)OCCCO2 | 114
CC(C)(C)c1ccc(-c2nnc(N)o2)cc1 | -154*
CCOC(=O)c1ccc(NC(=O)Nc2ccc(F)cc2)cc1 | -106*
COC(=O)c1ccnc(SCC(=O)c2ccccc2)c1 | -117*
N/C(Cc1nc(-c2ccc(Cl)cc2)cs1)=N/O | -67*
Cc1cc(NCc2ccccn2)n2ncc(-c3ccc(Cl)cc3)c2n1 | -97*
O=C(N/N=C/c1cn(-c2cccs2)nc1-c1ccccc1)c1ccccc1Br | -73*
CC1CCN(c2ccc(C(=O)NCc3cccs3)cn2)CC1 | -106*
Fc1ccc(COc2ccc(-c3nnco3)cc2)c(Cl)c1 | -96*
Cn1cccc1/C=N/NC(=O)c1cccs1 | -70*
CCOC(=O)c1ccc(Nc2cnc3ccccc3n2)cc1 | -176*
SMILES | aSyn 5UTR act
COc1cc(C(=S)N2CCCC2)ccc1OS(=O)(=O)c1ccc(NC(C)=O)cc1 | -64*
CCCOC1CCCN(C(=O)CCc2nnc(-c3ccc4c(c3)OCO4)o2)C1 (stereo not drawn) | -73*
CC(=O)NC(c1ccccc1)c1nc2ccccc2[nH]1 (stereo not drawn) | -64*
CSc1ccc(C(=O)N2CCc3ccc(NC(=O)c4ccccn4)cc3C2)cc1 | -73*
OCCCNc1c2ccccc2nc2ccccc12 | -155*
Cc1ccc2nc(NC(=S)NC(=O)c3ccc(OC(C)C)cc3)sc2c1 | -107*
COc1ccc(/C=C2\SC(=S)N(CCCC(=O)N3CCCCC3CCO)C2=O)cc1 (stereo not drawn) | 68
O=C(Nc1nc(-c2ccc3c(c2)OCO3)cs1)C1CC1 | -184*
COc1ccc(NC(=O)c2cc3c(=O)n(C)c4ccccc4c3n2C)cc1Cl | -72*
Cc1nc(NCCc2ccc(S(N)(=O)=O)cc2)c2c3c(sc2n1)CCC3 | -116*
O=c1oc(/C=C/c2ccccc2)nc2sc3c(c12)CCC3 | -212*
CCCn1c(C2CCCN2c2nc(-c3cccc(Br)c3)cs2)nc2ccccc21 (stereo not drawn) | -93*
O=C(N/N=C/c1ccc(OC(=O)c2ccccc2Br)cc1)c1ccccn1 | -90*
